Assay outcomes deposited in PubChem by National Center for Advancing Translational Sciences (NCATS).
Shown are actives, neighbours in structure and some others; about 10% of the full set was active somewhere.
JMJD2A Tudor: inhibitors of human JMJD2A Tudor domain; O75164; AlphaScreen JMJD2A-Tudor / H3K4me3 peptide binding; Potency, µM (titrated, usually from 114 µM), usual class: inhibitors; 390,000 compounds, 4.4% hits; note: nearly all actives have a fitted effect of over 50% in size
Six1-Eya2 inh: blocks human Six1 binding to Eya2; Q15475+O00167; AlphaScreen GST-Six1/His-Eya2 binding, biochemical; active compounds read low; activity change, % (concentration not given with the values); 360,000 compounds, 0.56% hits; AID 651725; in the data active = activity change below about -65%; inconclusive = mostly about -30% to -63%
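Six1/Eya2 binding was read as AlphaScreen signal after compounds were pinned into GST-Six1 plus His-tagged Eya2 (5X stock 250/500 nM) in pH 8.0 Tris/NaCl/TCEP buffer, beads added, then incubated 1 h, 37 C, dark.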
G9a inh: inhibitors of human histone lysine methyltransferase G9a; Q96KQ7; G9a H3K9 monomethylation, AlphaScreen, 2 h; Potency, µM (top dose mostly 102 µM), actives largely listed as inhibitors; 350,000 compounds, 8.8% hits; note: nearly all actives have a fitted effect of over 75% in size
Target sequence (Q96KQ7 913-1193 limits assumed): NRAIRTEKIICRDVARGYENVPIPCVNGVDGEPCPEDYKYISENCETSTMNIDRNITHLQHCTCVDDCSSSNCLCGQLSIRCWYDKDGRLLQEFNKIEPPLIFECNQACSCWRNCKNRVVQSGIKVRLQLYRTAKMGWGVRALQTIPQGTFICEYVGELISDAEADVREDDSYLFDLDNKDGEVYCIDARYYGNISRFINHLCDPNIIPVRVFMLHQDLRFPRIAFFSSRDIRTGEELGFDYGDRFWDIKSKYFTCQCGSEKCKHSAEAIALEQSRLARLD
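Step 1: enzyme (final 20 nM) with compound, 15 min RT. Step 2: substrate peptide 500 nM and SAM 20 uM, 2 h RT. Step 3: anti-H3K9me1 antibody and AlphaScreen beads, 10 min, then plate read.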
CtBP-E1A inh: blocks the CtBP interaction with E1A; AlphaScreen GST-E1A/His-CtBP binding, 1536-well; active compounds read low; activity change, % (test concentration not listed); 340,000 compounds, 0.49% hits; in the data active = activity change below about -65%; inconclusive = mostly about -30% to -63%
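Homogeneous bead-based format: GST-tagged E1A captured on glutathione donor beads, His-tagged CtBP on nickel acceptor beads; compounds precede bead addition by 2 h at 37 °C.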
HP1b chromo inh: blocks HP1-beta chromodomain binding to methylated histone tails; AID 540317; Potency, µM (titrated, usually from 114 µM), hits mostly inhibitors; 390,000 compounds, 0.56% hits; AlphaScreen HP1-beta / biotin-H3K9me3 peptide binding; note: nearly all actives have a fitted effect of over 70% in size
Target sequence (P83916 whole entry, looked up): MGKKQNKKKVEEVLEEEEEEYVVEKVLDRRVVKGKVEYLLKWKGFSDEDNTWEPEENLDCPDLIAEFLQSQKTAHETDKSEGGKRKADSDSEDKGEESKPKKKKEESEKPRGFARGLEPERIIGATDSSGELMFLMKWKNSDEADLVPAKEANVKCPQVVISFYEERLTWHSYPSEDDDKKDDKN
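AlphaScreen: HP1-beta (50 nM) preformed 30 min with biotin-H3(1-18)K9me3 peptide (50 nM) in PBS pH 7.4, 0.01% Tween-20. Compound added for 30 min at RT, then streptavidin donor/nickel chelate acceptor beads (10 ug/mL) for 30 min.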
BAZ2B inh: BAZ2B (human) inhibition. AlphaScreen BAZ2B-H3K14Ac peptide displacement. 360,000 compounds, 4.4% hits. Q9UIF8. Potency, µM (series often up to 114 µM), most hits filed as inhibitors. AID 504333; note: nearly all actives have a fitted effect of over 60% in size
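Complex of BAZ2B and biotin-H3K14Ac (50 nM apiece) forms over 30 min at RT, then faces library compounds up to 110 uM for another 30 min; AlphaScreen beads added, 20 min dark incubation, luminescence read.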
Hits are given with their value; [ ] = dose if it differs, or a comment. Unless noted, calls come from the whole dose curve; as a rule, active = well fitted inhibition curve with a large enough effect; inconclusive = small, poorly fitted or top-dose-only effect; inactive = no such curve, though single readings can be large or run the other way.

Results for COc1ccc(N2CCN(CCCNS(=O)(=O)c3c(C)noc3/C=C/N(C)C)CC2)cc1 ?
G9a inh: inconclusive; BAZ2B inh: 35µM

How did CCOC(=O)c1cc(S(=O)(=O)Nc2ccccc2)[nH]n1 do in these assays?
JMJD2A Tudor: inconclusive; G9a inh: 10µM; HP1b chromo inh: inactive; BAZ2B inh: 79µM

How did CCc1ccc2nc(N3CCC(C(=O)NCCC(C)C)CC3)sc2c1 do in these assays?
JMJD2A Tudor: inactive; G9a inh: 14µM; HP1b chromo inh: inactive; BAZ2B inh: inactive

Results for CSc1nsc(SCC(=O)Nc2ccc(Cl)c(C(=O)O)c2)n1 ?
JMJD2A Tudor: inactive; Six1-Eya2 inh: inactive; G9a inh: 50µM; CtBP-E1A inh: inactive; HP1b chromo inh: inactive; BAZ2B inh: inactive

Results for CCc1ccc2oc(-c3ccc(C)c(NC(=O)Cc4ccccc4)c3)nc2c1 ?
JMJD2A Tudor: inactive; G9a inh: inactive; HP1b chromo inh: inactive; BAZ2B inh: inactive

How did O=C(NCc1ccco1)/C(=C/c1ccco1)NC(=O)c1ccco1 do in these assays?
JMJD2A Tudor: inactive; Six1-Eya2 inh: inactive; G9a inh: 39.8µM; CtBP-E1A inh: inactive; HP1b chromo inh: inactive; BAZ2B inh: inactive

What do the screens show for `CC1SC(=S)N(c2ccc(N(C)C)cc2)C1=O` (centres undefined)?
JMJD2A Tudor: inconclusive; Six1-Eya2 inh: inactive; G9a inh: 44.7µM; CtBP-E1A inh: inactive; HP1b chromo inh: inactive; BAZ2B inh: inconclusive

Results for CCOC(=O)C1=C(CSc2nc(-c3ccccc3)ccc2C#N)OC(N)=C(C#N)C1c1ccc(OC)cc1 (centres undefined) ?
JMJD2A Tudor: inactive; Six1-Eya2 inh: inactive; G9a inh: 32µM; CtBP-E1A inh: inactive; HP1b chromo inh: inactive; BAZ2B inh: inactive

How did CN1CCC(NC(=O)c2cccc(Oc3ccccc3)c2)CC1 do in these assays?
JMJD2A Tudor: inactive; Six1-Eya2 inh: inactive; CtBP-E1A inh: inactive; HP1b chromo inh: inactive; BAZ2B inh: inactive

What do the screens show for `O=C(CN1C(=O)NC2(CCCCCC2)C1=O)N1CCN(c2ccccc2)CC1`?
JMJD2A Tudor: inactive; Six1-Eya2 inh: inactive; G9a inh: inactive[12.7 µM]; CtBP-E1A inh: inactive; HP1b chromo inh: inactive; BAZ2B inh: inactive

How did COc1ccccc1/C=N/Nc1nc(C)cc(=O)[nH]1 do in these assays?
Six1-Eya2 inh: inactive; CtBP-E1A inh: inactive

How did CC(=O)Nc1ccc(SC[C@H](Cc2ccccc2)N2CC[C@@H](C(C)(C)C)CCC2=O)cc1 do in these assays?
JMJD2A Tudor: inconclusive; Six1-Eya2 inh: inactive; G9a inh: inactive[0.501 µM]; CtBP-E1A inh: inactive; HP1b chromo inh: inactive; BAZ2B inh: inactive

What do the screens show for `COCCn1c(=S)[nH]c2cc(C(=O)NC(C)C)ccc2c1=O`?
JMJD2A Tudor: inconclusive; Six1-Eya2 inh: inactive; G9a inh: 11µM; CtBP-E1A inh: inactive; HP1b chromo inh: inactive; BAZ2B inh: inconclusive

Results for COc1ccc(OC)c(-n2c(-c3ccc(C)cc3)n[nH]c2=S)c1 ?
JMJD2A Tudor: inconclusive; Six1-Eya2 inh: inactive; G9a inh: inconclusive; CtBP-E1A inh: inactive; HP1b chromo inh: inactive; BAZ2B inh: inactive

What do the screens show for `COC(=O)c1c(NC(=O)COC(=O)CNC(=O)C2CCCCC2)sc(C)c1C`?
JMJD2A Tudor: inactive; Six1-Eya2 inh: inactive; G9a inh: inactive; CtBP-E1A inh: inactive; HP1b chromo inh: inactive; BAZ2B inh: inactive

What do the screens show for `O=C(O)c1ccc(Cn2cc(/C=C\[N+](=O)[O-])c3ccccc32)o1`?
JMJD2A Tudor: inactive; Six1-Eya2 inh: inactive; G9a inh: 40µM; HP1b chromo inh: inactive; BAZ2B inh: inconclusive

How did COC(=O)c1ccc2c(=O)n(CCN3CCOCC3)c(=S)[nH]c2c1 do in these assays?
JMJD2A Tudor: 56µM; Six1-Eya2 inh: inactive; G9a inh: inactive[12.7 µM]; CtBP-E1A inh: inactive; HP1b chromo inh: inactive; BAZ2B inh: inactive

Results for COc1ccc(C(=O)C2CCCN(Cc3cc(Cl)ccc3O)C2)c(OC)c1 (centres undefined) ?
JMJD2A Tudor: inactive; Six1-Eya2 inh: inactive; CtBP-E1A inh: inactive; HP1b chromo inh: inactive; BAZ2B inh: inactive

Results for Cc1cc(C)nc(SCC(=O)c2ccc(C)c(C)c2)n1 ?
JMJD2A Tudor: inactive; Six1-Eya2 inh: inactive; G9a inh: inactive; CtBP-E1A inh: inactive; HP1b chromo inh: inactive; BAZ2B inh: inactive

Results for CCCn1cc2c(c1-c1ccc(C)cc1)c(=O)n(C)c(=O)n2C ?
JMJD2A Tudor: inactive; Six1-Eya2 inh: inactive; CtBP-E1A inh: inactive; HP1b chromo inh: inactive; BAZ2B inh: inconclusive

How did CC1(CCc2ccccc2)NC(=S)N(c2ccc(Cl)cc2)N1 (centres undefined) do in these assays?
JMJD2A Tudor: inconclusive; Six1-Eya2 inh: inactive; G9a inh: 10µM; CtBP-E1A inh: inactive; HP1b chromo inh: inactive; BAZ2B inh: 79µM

What do the screens show for `CCCCCCCCCCCCCC(=O)OC(C)C`?
G9a inh: inactive

Results for Cn1c(SCC(=O)Nc2ccccc2)nnc1-c1ccccc1 ?
JMJD2A Tudor: inactive; G9a inh: inactive; HP1b chromo inh: inactive; BAZ2B inh: inactive

How did Cc1nnc(SCC(=O)Nc2sc3c(c2C#N)CCCCC3)n1N do in these assays?
JMJD2A Tudor: inactive; Six1-Eya2 inh: inactive; G9a inh: 14.1µM; CtBP-E1A inh: inactive; HP1b chromo inh: inactive; BAZ2B inh: inactive

Results for COc1ccc(S(=O)(=O)N2CCCC(c3cc(C(=O)NCc4cccnc4)no3)C2)cc1 (centres undefined) ?
Six1-Eya2 inh: inactive; CtBP-E1A inh: inactive

What do the screens show for `CC(C)c1ccc(NC(=O)COC(=O)CC2CCCC2)cc1`?
JMJD2A Tudor: inactive; Six1-Eya2 inh: inactive; CtBP-E1A inh: inactive; HP1b chromo inh: inactive

What do the screens show for `C#CCSc1nnc(CNS(=O)(=O)c2ccc(Br)cc2)n1C`?
JMJD2A Tudor: inactive; Six1-Eya2 inh: inactive; G9a inh: inactive; CtBP-E1A inh: inactive; HP1b chromo inh: inactive; BAZ2B inh: inactive

What do the screens show for `O=C(O)c1ccccc1/C=N/n1c(C2CCCCC2)n[nH]c1=S`?
JMJD2A Tudor: 7.9µM; Six1-Eya2 inh: inactive; G9a inh: 22µM; CtBP-E1A inh: inactive; HP1b chromo inh: inactive; BAZ2B inh: inactive

Results for Cc1ccc(-c2nnc(Oc3ccc(NC(=O)c4ccccc4)cc3)c3ccccc23)cc1 ?
JMJD2A Tudor: inactive; Six1-Eya2 inh: inactive; G9a inh: inactive; CtBP-E1A inh: inactive; HP1b chromo inh: inactive; BAZ2B inh: inactive

What do the screens show for `CC(CCC(=O)O)C1CC[C@H]2C3CCC4CC(=O)CCC4(C)[C@H]3CC(=O)C12C` (some centres undefined)?
JMJD2A Tudor: inactive; Six1-Eya2 inh: inactive; G9a inh: inactive; CtBP-E1A inh: inactive; HP1b chromo inh: inactive; BAZ2B inh: inactive

Results for O=C(c1cccs1)N1CCN(Cc2ccccc2)CC1 ?
JMJD2A Tudor: inactive; Six1-Eya2 inh: inactive; G9a inh: inactive; CtBP-E1A inh: inactive; HP1b chromo inh: inactive; BAZ2B inh: inactive
